Screening results (PubChem BioAssay)
A selection: hits, their analogues and other compounds. The true share with any hit is near 1.2%.
MmCpn inh: inhibitors of Methanococcus maripaludis chaperonin TRiC (MmCpn); purified Mm-Cpn ATPase, ADP Transcreener TR-FRET; Potency, µM (highest dose often 76.9 µM), for inactives: top-dose activity, negative = inhibition, hits mostly inhibitors; 0.031% of 330,000 active; note: potency is the fitted concentration of half-maximal effect; % is set by controls: 0 for no effect and ±100 for the full control effect; nearly all actives have a fitted effect of over 80% in size
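Inhibition of chaperonin ATP hydrolysis is measured as reduced ADP production, detected by competitive TR-FRET in which signal falls with ADP. Final enzyme 25 nM and ATP 10 uM, reacted 30 min at 37°C.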
RXFP1 ag: activates the human relaxin receptor RXFP1 | Q9HBX9 | HEK293T-RXFP1 cAMP TR-FRET, 30 min; response scale: percent of porcine relaxin response, buffer zero | Potency, µM (top dose mostly 57.5 µM), for inactives: at the highest dose activation, hits mostly activators | 0.3% of 370,000 active; note: potency is the fitted concentration of half-maximal effect; % is set by controls: 0 for no effect and ±100 for the full control effect; nearly all actives have a fitted effect of over 60% in size
Target sequence (Q9HBX9 whole entry, looked up): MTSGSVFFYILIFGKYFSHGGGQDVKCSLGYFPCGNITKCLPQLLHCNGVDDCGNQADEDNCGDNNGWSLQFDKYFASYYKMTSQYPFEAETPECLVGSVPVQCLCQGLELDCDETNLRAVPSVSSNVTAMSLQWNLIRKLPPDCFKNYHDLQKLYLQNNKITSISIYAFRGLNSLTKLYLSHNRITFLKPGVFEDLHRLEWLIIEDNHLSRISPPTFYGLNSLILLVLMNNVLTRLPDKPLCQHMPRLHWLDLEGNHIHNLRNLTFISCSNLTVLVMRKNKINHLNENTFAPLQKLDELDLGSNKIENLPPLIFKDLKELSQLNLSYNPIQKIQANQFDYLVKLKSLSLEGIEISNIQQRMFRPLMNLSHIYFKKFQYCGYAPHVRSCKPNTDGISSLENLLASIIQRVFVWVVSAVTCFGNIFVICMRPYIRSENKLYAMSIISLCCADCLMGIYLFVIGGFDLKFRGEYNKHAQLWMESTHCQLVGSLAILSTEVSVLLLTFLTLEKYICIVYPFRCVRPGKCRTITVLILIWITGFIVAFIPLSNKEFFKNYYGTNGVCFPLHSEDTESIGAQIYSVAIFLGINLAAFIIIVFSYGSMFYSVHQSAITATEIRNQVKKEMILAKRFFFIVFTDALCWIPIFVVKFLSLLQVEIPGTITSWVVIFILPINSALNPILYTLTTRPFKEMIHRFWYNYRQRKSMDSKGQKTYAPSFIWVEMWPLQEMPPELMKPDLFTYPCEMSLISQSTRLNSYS
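HEK293 cells stably expressing RXFP1, treated 30 min at 37C with compounds plus PDE4 inhibitor Ro 20174; cAMP measured by HTRF TR-FRET. Normalized to buffer and 29 nM porcine relaxin; EC50 by Hill fit.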
gsp ag: agonists of gsp mutant (McCune-Albright syndrome); gsp mutant cells, cAMP HTRF, 30 min; Potency, µM (titrated, usually from 76.9 µM), for inactives: at the highest dose activation (cAMP increase), hits mostly activators; 0.13% of 340,000 active; active = well fitted activation curve with a large enough effect; inconclusive = small, poorly fitted or top-dose-only effect, or another doubt; inactive = no such curve, though single readings can be large or run the other way; cell line not stated here;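 note: phosphodiesterase inhibitor Ro 20-1724 added with compounds to block cAMP breakdown; potency is the fitted concentration of half-maximal effect; nearly all actives have a fitted effect of over 60% in size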
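Cells stably selected in G418 were plated at 2000/well, grown 16-24 hr, then given compounds in DMSO with the PDE inhibitor […] (300 uM solution added) for 30 min at 37C; cAMP was read by HTRF.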
CCT modulator: cytosolic chaperonin activity modulation; activity change, % (test concentration not listed), hits read low; AID 651819; 0.3% of 360,000 active; purified chaperonin ATPase assay, HTRF ADP detection, 30 min; in the data active = activity change below about -30%; note: % is set by controls: 0 for no effect and ±100 for the full control effect
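First, chaperonin was dispensed at 40 nM or 20 nM final depending on batch activity. Next, compounds were pinned at 76 uM and ATP added at 10 uM. After 30 min at 37 °C, ADP detection reagents ran 30 min at ambient temperature.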
RXFP1 antagonist: RXFP1 (human) relaxin receptor antagonism; Q9HBX9; HEK293-RXFP1, relaxin-stimulated cAMP HTRF, 30 min; active compounds read low; activity change, negative = inhibition, % at 57.5 µM; AID 1259400; 0.59% of 350,000 active;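 active = activity change of -60% or lower, but not beyond a set lower limit; inconclusive = change between -60% and -40%, or beyond the set limit; inactive = change above -40%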; note: % is set by controls: 0 for no effect and ±100 for the full control effect
gsp antag: gsp mutant antagonism. gsp-mutant cells, cAMP HTRF, 30 min. Potency, µM (doses to about 76.9 µM), without a hit: at the highest dose activity change, negative = inhibition, actives largely listed as inhibitors. 0.4% of 340,000 active; calls by dose curve; cell line not stated here;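 note: intracellular cAMP measured with PDE inhibitor Ro 20-1724 present during compound exposure; potency is the fitted concentration of half-maximal effect; % is set by controls: 0 for no effect and ±100 for the full control effect; nearly all actives have a fitted effect of over 65% in size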
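HTRF cAMP measurement after 30 min RT detection following 30 min, 37C compound treatment alongside […] (added as 300 uM solution) in G418-selected cells seeded at 2000/well and grown 16–24 h.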
* hit, by the source's call; ? = inconclusive; / = not tested or not shown; [ ] = dose if it differs, or a comment. Unless noted, calls come from the whole dose curve; as a rule, active = well fitted curve in the direction sought with a large enough effect; inconclusive = small, poorly fitted or top-dose-only effect, or another doubt; inactive = no such curve, though single readings can be large; an effect the other way counts as inactive or inconclusive.

SMILES	MmCpn inh	RXFP1 ag	gsp ag	CCT modulator	RXFP1 antagonist	gsp antag
COc1ccc(N2CCN(S(=O)(=O)c3ccc(F)c(C(=O)Nc4ccccc4Cl)c3)CC2)cc1	/	-0.1%	/	/	-12.8	/
COc1ccc(CNC(=O)c2cc3cc(C)ccc3n2C)cc1	/	1.5%	/	/	-8.4	/
Cc1noc(C)c1CSCC(=O)Nc1nc(-c2ccc(F)c(F)c2)cs1	-5.6%	1.0%	13.8%[15.4 µM]	0.2	-33.5	35.5µM*
COc1ccc(/C=N/NC(=O)c2cc(C)oc2C)cc1OCc1ccccc1	3.6%	2.9%	7.3%	0.5	-17.1	12.6µM*
Cc1ccccc1-c1nn2c(=O)cc(CN3CCN(C(=O)/C=C/c4ccccc4)CC3)nc2s1	/	2.4%	/	/	/	/
Cc1ccc(CN2CCCn3nc(C(=O)NCCc4cccc(C)c4)cc3C2=O)cc1	/	0.5%	/	/	-21.7	/
Cc1ccc(-n2nc(C)c3c(C)c(CCC(=O)NCc4ccc(Cl)cc4)c(C)nc32)cc1	/	-0.7%	/	/	-1.6	/
COc1cc(OC)cc(C(=O)NNC(=O)c2ccccn2)c1	0.8%	0.3%	-8.0%[15.4 µM]	2.1	-93.6*	-6.8%
CCN(CC)S(=O)(=O)c1cccc(NC(=O)CNc2cccc(S(=O)(=O)N3CCCC3)c2)c1	0.6%	-1.6%	7.1%	-0.6	-10.8	-17.3%
Cc1cccc(NC(=O)c2cccc(NC(=O)c3ccccc3)c2)n1	1.5%	0.9%	-14.6%	1.4	-7.1	-17.3%
O=C(NCC(=O)N1CCCC1)c1ccc(Br)o1	-0.5%	0.8%	10.2%[15.4 µM]	0.7	1.4	-4.8%
COc1cccc(CNC(=O)c2ccc3nc(CCc4ccccc4)oc3c2)c1OC	/	0.1%	/	/	/	/
CCOC(=O)c1cc(-c2ccccc2)n(-c2cccc(C(=O)N(C)c3ccc(C)cc3)c2)c1C	/	-0.9%	/	/	-62.7*	/
CCc1ccc(NC(=O)c2ccc(Cn3nc(N4CCN(c5ccccc5)CC4)ccc3=O)o2)cc1	/	0.1%	/	/	?	/
CCN(Cc1ccccc1)S(=O)(=O)c1cc(Br)cc2c1N(C(=O)C1CC1)CC2	/	-1.9%	/	/	/	/
CN(C)S(=O)(=O)c1ccc(N2CCCC2)c(C(=O)NNC(=O)COc2ccc(Cl)cc2)c1	1.6%	3.7%	-3.8%	-3.5	-17.1	4.3%
Oc1ccc(COc2cccc3ccccc23)c2cccnc12	0.8%	-1.6%	/	/	/	/
Cc1cccc(CN2C(=O)c3ccccc3Sc3ccc(C(=O)N4CCCC4)cc32)c1	/	3.2%	/	/	-112.4*	/
CCOC(=O)Cn1cccc1-c1nc(-c2ccc(OC)cc2)c(-c2ccc(OC)cc2)s1	/	/	/	/	-19.8	/
Cc1ccc(-c2nc(C(=O)NC3CCCCCC3)no2)cc1	/	/	-3.3%	1.8	-61.5*	2.8%
Cc1csc(SCC(=O)c2c(N)n(CC(C)C)c(=O)n(C)c2=O)n1	-1.6%	-2.4%	19.6%	0.9	-18.4	?
Cc1ccc(/C=N/NC(=O)c2cc3c(ccc4ccccc43)o2)o1	0.0%	3.9%	-26.3%	0.4	-5.2	-8.3%
C[C@@H](NCCCc1cccc(C(F)(F)F)c1)c1cccc2ccccc12	/	/	/	/	-68.2*	/
N#C/C(=C\c1cc2c(cc1Br)OCO2)c1ccc(C(=O)O)cc1	-1.0%	0.2%	3.1%	3.0	-6.8	?
C=CCn1cc(CN2CCC(C(=O)Nc3ccc(Oc4cccnc4)cc3)CC2)c(C)n1	-0.8%	0.7%	2.1%	-31.3*	10.6	2.6%
SMILES	MmCpn inh	RXFP1 ag	gsp ag	CCT modulator	RXFP1 antagonist	gsp antag
CN1CCN(C(=O)/C(=C/c2cn(S(=O)(=O)N(C)C)c3ccccc23)NC(=O)c2ccccc2)CC1	1.7%	-2.4%	2.0%	-39.3*	20.0	-5.7%
O=[N+]([O-])c1ccc(O)c(Nc2ncnc3ccc(Br)cc23)c1	-0.8%	2.8%	0.3%	-1.7	-9.9	35.5µM*
CCOC(=O)c1cc(-c2ccccc2)n(-c2cccc(C(=O)NC(C)(C)C)c2)c1C	/	0.3%	/	/	-21.0	/
COc1ccc(-c2oc3ncn4nc(Cc5ccccc5)nc4c3c2-c2ccc(OC)cc2)cc1	-4.8%	1.9%	-35.8%	-2.5	-16.6	10µM*
CN1CCN(CCn2c(=S)[nH]c3ccccc3c2=O)CC1	-3.0%	0.3%	1.5%[15.4 µM]	-1.1	-5.2	6.4%
COc1cccc(Cn2c(=O)n(CC3CCC(C(=O)N4CCCCC4)CC3)c(=O)c3sccc32)c1 (stereo not given)	/	-1.0%	/	/	-20.0	/
COc1ccc(CCNCc2c(C(=O)O)c(C)n(Cc3cccc(Cl)c3)c2C)c(OC)c1OC	/	2.2%	/	/	-11.0	/
COc1ccccc1OCC(=O)N1CCC(c2nc3ccccc3o2)CC1	/	0.0%	/	/	-20.0	/
Cc1cccc(N2CCN(C(=O)CCNS(=O)(=O)c3ccc4c(c3)CCN4C(=O)C3CC3)CC2C)c1 (stereo not given)	/	0.9%	/	/	/	/
CC(C)(C)c1ccc(C(=O)N(Cc2ccc(F)cc2)Cc2ccco2)cc1	/	0.9%	/	/	-78.5*	/
Cc1cc2nnc(SCC(=O)Nc3cc(S(=O)(=O)N4CCOCC4)ccc3Cl)n2c2ccccc12	-5.3%	5.4%	-10.1%	-53.3*	-5.8	-6.3%
CCN(CC)S(=O)(=O)c1cccc(NC(=O)c2cccc(S(=O)(=O)N3CCCC3)c2)c1	-1.4%	1.9%	-3.3%[15.4 µM]	-55.5*	2.6	-10.3%
COc1ccc(-n2c(=S)[nH]c3cc(C(=O)NCc4ccc(F)cc4)ccc3c2=O)c(OC)c1	-3.1%	0.4%	7.0%[15.4 µM]	-2.3	-16.9	25.1µM*
CCOC(=O)N1CCN(C(=O)CNC(=O)c2ccc(Br)o2)CC1	-1.8%	-0.5%	6.3%[15.4 µM]	-53.4*	-3.1	-17.1%
COc1ccc(Cl)cc1-c1n[nH]c(=S)o1	?	6.31µM*	14.1µM*	-2.4	-4.5	-1.2%
Cc1ccccc1NC(=O)c1sc2nc3n(c(=O)c2c1C)CCC3	/	-3.6%	/	/	-15.7	/
COc1cc(CNc2ncnc3c2ncn3[C@H]2CN(Cc3ccccc3)C[C@@H](COC(C)=O)O2)cc(OC)c1OC	/	/	/	-37.7*	/	/
CN(c1ccccc1)S(=O)(=O)c1cccc(NC(=O)c2cccc(C#N)c2)c1	-21.5%	-0.9%	16.5%	-1.4	-10.0	-27.7%
COCCNCCOc1ccc(C)cc1[N+](=O)[O-]	-0.4%	-4.8%	-5.4%	-4.7	9.9	50.1µM*
Cc1ccc(NC(=O)CCN2C(=O)C3CCCCC3C2=O)cc1[N+](=O)[O-] (stereo not given)	-2.8%	1.7%	-5.0%[15.4 µM]	-52.7*	23.0	2.6%
CC(C)CCN1C(=O)N(c2ccccc2)C(=O)C1CC(=O)Nc1ccc(Cl)cc1 (stereo not given)	/	1.0%	/	/	-14.5	/
CN(CC(=O)Nc1ccccc1Cl)C(=O)c1cc(C2CC2)nn1-c1ccccc1	0.8%	3.8%	1.5%	-30.9*	-7.6	-9.7%
Cc1ccc(SCc2c(C(=O)N/N=C/c3ccccc3)nnn2-c2nonc2N)cc1	-2.3%	-2.5%	9.3%[15.4 µM]	2.0	-31.6	-30.6%
